Measurements: ChEMBL document CHEMBL3988442, “University of Dundee, Small-Polar-MMV Screening Library” (2021)
The whole screen tested about 48,000 compounds, of which about 13,000 (27%) showed an effect of 50% or more. This is one part of the list.

test system: Wolbachia pipientis; assay: Anti-Wolbachia Cell-Based Screen; format: functional; design: scale not given: in the data most compounds retested in dose-response had high values; conditions: 5 µM

| Structure (SMILES) | Percent Effect [%] |
| --- | --- |
| O=C(O)C(F)(F)F.O=C(c1ccccc1F)N1CCC2(CC1)CC(N1CCCC1)CO2 (stereo not given) | 116.8 |
| CC(C)COC(=O)N1CC(=O)N(CCc2ccccc2)CC(O)C1 (stereo not given) | 128.8 |
| CCc1n[nH]c(C2CN(C(=O)c3cnc(C)cn3)CCO2)n1 (stereo not given) | 99.84 |
| Cc1cnn(CC2CN(CC(=O)NCCc3cccs3)CCO2)c1 (stereo not given) | -8.737 |
| O=C(Nc1ccc(CCN2CCSCC2)cc1)NC1CC1 | -3.133 |
| COc1ccc(CN2CCOC[C@H]2c2nc(-c3ccncc3)c[nH]2)cc1 | -8.206 |
| COc1ccc(CNC(=O)N2CCOCC2C2CC2)c(C)c1 (stereo not given) | -4.702 |
| Cn1ccnc1-c1nccn1C[C@@H]1CCCN2CCCC[C@H]12 | -12.88 |
| CN(CCc1ccccc1)Cc1cc(C(=O)N2CCN(C)C(=O)C2)no1 | 103.8 |
| CC(C)c1noc(C(C)S(=O)(=O)Cc2nc(C3CC3)no2)n1 (stereo not given) | 8.57 |
| CC(C)c1ccc(-n2cc(O)c(C(=O)N3CCC(C(N)=O)CC3)n2)cc1 | -5.795 |
| Cc1ncsc1C(=O)NC1CCN(CC(=O)NCc2ccccc2)CC1 | 0.6366 |
| Cc1cccc(CN2CCCC(O)(CNCCc3c[nH]cn3)C2=O)c1 (stereo not given) | 23.49 |
| Nc1nccc(N2C[C@@H](CN3CCCCC3)[C@@H](CO)C2)n1 | 106.5 |
| NC(=O)CN1CCCC1c1ccccc1Br (stereo not given) | -4.067 |
| COCC(C)(CCO)NC(=O)Nc1cccc(Br)c1C (stereo not given) | 7.029 |
| c1ccc(SCCN2CCN(CCn3cncn3)CC2)cc1 | 8.727 |
| O=C1COc2cc(S(=O)(=O)NCCC3=CCCCC3)c(Br)cc2N1 | 12.05 |
| CN(C)C(=O)c1cccc(NC(=O)N2CCCC(C(F)(F)F)C2)c1 (stereo not given) | 13.97 |
| Cc1cnc(C(=O)N2CCC(C(=O)c3cc(F)ccc3F)CC2)cn1 | 134 |
| O=C(O)C(c1ccc2c(c1)OCCO2)N1CCC(N2CCOCC2)CC1 (stereo not given) | 10.3 |
| COC[C@@H]1CC[C@H]2[C@H](CCN2C(=O)c2ccncc2F)O1.O=C(O)C(F)(F)F | -6.773 |
| CC(C)(C)Oc1ccccc1CNC(=O)C1CCCOC1 (stereo not given) | -47.48 |
| COc1ccc(-c2c[nH]c(C3CC(=O)N(CC(C)C)C3)n2)cc1 (stereo not given) | -5.236 |
| CC1c2ncc(Cn3cncn3)n2CCN1C(=O)Cc1cccs1 (stereo not given) | -8.694 |

| Structure (SMILES) | Percent Effect [%] |
| --- | --- |
| Cc1ccc(C(=O)Nc2nnc(CC(C)C)s2)c(-n2cnnn2)c1C | 125.4 |
| Cc1nc(CN2CCCC(N(C)Cc3c(C)noc3C)C2)no1 (stereo not given) | 5.065 |
| O=C1NC(c2ccccc2)=N[C@@]12CC[C@@H]1CN(Cc3nccs3)C[C@@H]12 | -1.68 |
| Cn1cc(CN2C[C@H]3CCC[C@@]3(COCC3CC3)C2)cn1.O=C(O)C(F)(F)F | 101.6 |
| Cl.Fc1cccc(CN2CCC(c3cc4ncccc4cn3)CC2)c1F | 64.82 |
| O=C(c1cccn1Cc1cccs1)N1CCSCC1 | 87.27 |
| CSc1nc(N)cc(N2C[C@@H]3CC[C@H](C2)N(Cc2cscn2)C3=O)n1 | 0.1745 |
| CNC(=O)c1c(C)cccc1NCC(=O)Nc1cc(C)nn1C | -2.295 |
| CC(=O)NCCCSC1CCN(c2ccccc2F)C1=O (stereo not given) | -10.73 |
| Cc1cc(C)n(CC(C)CNC(=O)NCc2ccco2)n1 (stereo not given) | 7.726 |
| c1ccc(N2CCC(NCc3cccc4cn[nH]c34)C2)cc1 (stereo not given) | 2.833 |
| CC(C)(C)OC(=O)N1CCCc2ccc(NCc3ccon3)cc21 | -9.372 |
| CC(C)[C@@H]1CN(Cc2cnc(C3CCCCC3)nc2)C[C@H]1C(=O)O | -8.433 |
| Cc1ccccc1N1CCN(c2ccncn2)C(C)C1 (stereo not given) | 0.9098 |
| CSCCCN1CCCC(Cn2ccnc2)C1 (stereo not given) | 13.29 |
| CC(C)n1cc(C(=O)NCCc2cn3ccsc3n2)cn1 | -2.025 |
| CC(C)OC(=O)N1C[C@H]2CC[C@@H]1CN(C(=O)c1ccccn1)C2 | 1.179 |
| O=C(c1cccc2cc[nH]c12)N1CCC2(CCOC2)C1 (stereo not given) | -1.625 |
| CN(C(=O)OC(C)(C)C)C1CCN(C(=O)c2ccc(Cl)o2)C1 (stereo not given) | -6.554 |
| Cc1ccc(C(=O)N2CCCC(N(C)C(=O)OC(C)(C)C)C2)o1 (stereo not given) | 9.731 |
| O=C(CCOCC(F)(F)F)N1CCCC1c1noc(C2CC2)n1 (stereo not given) | 110.3 |
| CC(C)OCCS(=O)(=O)c1nccn1-c1cccc(F)c1 | -15.74 |
| CCOc1ccc(S(=O)(=O)NC(=O)c2c(C)noc2C(C)C)cc1 | 3.193 |
| CC(=O)c1cccc(OCCCC(=O)N(C)CCc2ccncc2)c1 | 5.185 |
| COc1ccc(CNC(=O)c2ccc(=O)n(C)c2)cc1C | -12.06 |

| Structure (SMILES) | Percent Effect [%] |
| --- | --- |
| COc1cc(C2CC(=O)Oc3cc(C)[nH]c(=O)c32)ccc1OC(F)F (stereo not given) | 2.33 |
| CCn1nc(CC(C)C)cc1C(=O)N1CC(N2CCCCC2C)C1 (stereo not given) | 1.245 |
| Cn1ccc(C(=O)NC2CCC23CCN(Cc2cccnc2)CC3)c1.O=C(O)C(F)(F)F.O=C(O)C(F)(F)F (stereo not given) | 0.1855 |
| Cc1ccc([C@@H]2CN(C(=O)c3cc[nH]c3)C[C@H]2NC(=O)C2CC2)cc1 | 18.05 |
| COCCN1CCC(CNCc2c[nH]nc2C(C)(C)C)CC1 | 88.21 |
| O=C(NCCN1CCOCC1)Nc1cnc2cc(Cl)ccc2c1O | 96.85 |
| CN(CCc1ccccc1)C(=O)CN1C(=O)OC[C@@H]1c1ccccc1 | -12.26 |
| CC(NC(=O)NCc1ccccn1)c1cccs1 (stereo not given) | 95.38 |
| Cc1nnc(N2C[C@H](Oc3ccccn3)[C@H]3OCCC[C@H]32)s1.O=C(O)C(F)(F)F.O=C(O)C(F)(F)F | -4.759 |
| CCC1CCCCN1C(=O)Cn1nc(-c2ccc(C)s2)cc(N)c1=O (stereo not given) | 132.6 |
| CC(CC#N)N(C)Cc1ccc(F)cc1F (stereo not given) | -4.017 |
| CCc1ccc2c(C3CN(C(C)=O)C3)ncn2c1 | -3.623 |
| Cn1cnc2c1C(COCC1CC1)CN(C(=O)Cc1ccsc1)C2.O=C(O)C(F)(F)F (stereo not given) | 12.67 |
| CC1CCN(C(=O)c2cnc3cc(C(=O)N(C)C)n(C)c3c2)CC1 | 124.9 |
| CC(C)(CNC(=O)OC(C)(C)C)NC(=O)C1CC(=O)N(C2CC2)C1 (stereo not given) | 10.96 |
| CCc1nn(C)c(Cl)c1CN1CCN(c2ccc(C(N)=O)cn2)CC1 | -7.307 |
| CN(C)S(=O)(=O)N1C[C@@H](Oc2ccccn2)[C@H]2OCCC[C@H]21.O=C(O)C(F)(F)F | -0.1257 |
| Cc1cccc(C)c1OC1CN(C(=O)C2CCN(C(=O)N(C)C)CC2)C1 | -8.295 |
| O=C(c1cccs1)N1CCc2c(nc(N3CCCC3)[nH]c2=O)C1 | 120 |
| CC(C)c1nnc2n1CCN(CCCS(=O)(=O)c1ccccc1)C2 | -6.679 |
| Cc1cnn(C2CCCN(C(=O)c3cnc4ccccc4n3)C2)c1 (stereo not given) | -3.195 |
| CN(C)CC1CSCCCN1C(=O)c1ccsc1 (stereo not given) | 106.6 |
| CC(C)c1n[nH]c(C2CN(C(=O)Cn3ccccc3=O)CCO2)n1 (stereo not given) | 111.9 |
| Cc1ccsc1C(Cc1ccccc1)NC(=O)CSCC(N)=O (stereo not given) | -6.461 |
| CCN1CCO[C@@H]2CN(C(=O)COC3CCCC3)C[C@@H]2C1.O=C(O)C(F)(F)F | 2.686 |

| Structure (SMILES) | Percent Effect [%] |
| --- | --- |
| Cc1cccn2cc(CN3CCCC(c4ccn[nH]4)C3)nc12 (stereo not given) | 3.062 |
| COc1cc(CN(CCCN(C)C)Cc2ccccn2)cc2c1OCO2.O=C(O)CC(O)(CC(=O)O)C(=O)O | 126.3 |
| COc1ccc(CNC(=O)NC2CCN(CC3CCCC3)CC2)cn1 | 15.19 |
| CN(Cc1ccco1)C(=O)C1CSCN1C(=O)c1cccs1 (stereo not given) | 104.7 |
| CC(=O)Nc1nc(C(=O)N2CCCC2c2ccccc2C)cs1 (stereo not given) | -3.064 |
| COCCN(Cc1ccc(C)o1)C(=O)Nc1nnc(C(F)F)s1 | -29.25 |
| Cc1nn(CCO)c(C)c1CNCc1cccnc1N(C)C | 113.9 |
| CCOCC1CN(C(=O)N(C)C)Cc2nn(C)cc21 (stereo not given) | -8.201 |
| O=C(NCCN1CCCc2ccccc21)c1scnc1Cl | 4.891 |
| COCCCN1CCC(NC(=O)C(C)C)CC1 | 12.3 |
| CCN(CC)C(=O)c1ccn(COc2ccccc2)n1 | -3.664 |
| CC(C)Cc1cc(NC(=O)c2ccc[nH]2)n(C)n1 | 5.511 |
| CCn1c(C(=O)N2CCN(C(=O)NC(C)C)CC2)cc2ccccc21 | -5.351 |
| O=C(O)c1ccc(OC2CCOCC2)cc1 | 3.994 |
| COC(=O)CCN(CC1CCOC1)C1CC1 (stereo not given) | -6.747 |
| COc1cc(CN2CCCCCC2c2cccs2)cc(OC)c1O (stereo not given) | 139 |
| CC(C)C(=O)NCC(=O)NCC1CCN(c2cnn(C)c(=O)c2)CC1 | -2.577 |
| COc1cccc(CNCc2ccnc(N3CCOCC3)c2)c1OC | 119.8 |
| CC(=O)NC1CCCN(c2nc3ccccc3cc2CO)C1 (stereo not given) | 8.297 |
| CNCc1cn(CC2CCN(Cc3cccs3)CC2)nn1 | 1.439 |
| c1cnc(N2CCC(c3n[nH]c4ncccc34)C2)nc1 (stereo not given) | 117.8 |
| Cc1cc(NCCCNS(C)(=O)=O)nc2ccccc12 | -15.92 |
| NC(=O)CN1CCC(C(=O)NCCc2nc(-c3ccccc3)cs2)CC1 | 3.799 |
| CCCC(=O)N1CCC(C(=O)NCCNc2ncccn2)CC1 | 97.7 |
| CCC(=O)NC1CCCN(C(=O)Nc2cc(-c3ccccc3)on2)C1 (stereo not given) | -16.23 |
